Test results reported in article PMC11102866, “Nucleosome-bound NR5A2 structure reveals pioneer factor mechanism by DNA minor groove anchor competition”.
Substitutions are numbered along the chain they refer to. In names and notes the source's numbering stands.

How the values were obtained:
[1] = target: NR5A2 wild type;histone octamer (Homo sapiens;, UniProt O00482;C0HKE1;Q6ZWY9;P84244;P62806 1-541;2-130;2-126;2-136;2-103, |); assay: SeEN-seq (EMSA of nucleosome library followed by sequencing); 0.8 uM human NR5A2; 20 mM Tris-HCl pH 7.5, 120 mM NaCl, 1 mM MgCl2, 10 uM ZnCl2, 1 mM DTT, 100 ug/ml BSA, room temperature, 30 min; 0.1 uM nucleosome library; high values mean tight binding
[2] = target: mouse Nr5a2 wild type;histone octamer (Mus musculus;, UniProt P45448;C0HKE1;Q6ZWY9;P84244;P62806 1-560;2-130;2-126;2-136;2-103, |); assay: SeEN-seq (EMSA of nucleosome library followed by sequencing); 1.2 uM mouse Nr5a2; 20 mM Tris-HCl pH 7.5, 120 mM NaCl, 1 mM MgCl2, 10 uM ZnCl2, 1 mM DTT, 100 ug/ml BSA, room temperature, 30 min; 0.1 uM nucleosome library; high values mean tight binding

B1: 76 (nucleosome)
DNA 1: ATCCTGGAGAATCCCGGTGCCGAGGCCGCTCAATTGGTCGTAGACAGCTCTAGCACCGCTTAAACGCACGTACGCGCTTCAAGGCCAGTTTTAACCGCCAAGGGGATTACTCCCTAGTCTCCAGGCACGTGTCAGATATATACATCCTGTGAT
DNA 2: ATCACAGGATGTATATATCTGACACGTGCCTGGAGACTAGGGAGTAATCCCCTTGGCGGTTAAAACTGGCCTTGAAGCGCGTACGTGCGTTTAAGCGGTGCTAGAGCTGTCTACGACCAATTGAGCGGCCTCGGCACCGGGATTCTCCAGGAT
modifications: reconstituted with mouse histones H2A, H2B, H3.3 and H4
- binding signal [1]: 1.83 log2 enrichment (bound/unbound, relative to Widom 601)
- binding signal [2]: 2.16 log2 enrichment (bound/unbound, relative to Widom 601)

B2: 77 (nucleosome)
DNA 1: B1 DNA 1 with T79G, C80T, A81C, G83A, C85G, A87C, G88A
DNA 2: B1 DNA 2 with C66T, T67G, G69C, C71T, T73G, G74A, A75C
modifications: reconstituted with mouse histones H2A, H2B, H3.3 and H4
- binding signal [1]: 1.48 log2 enrichment (bound/unbound, relative to Widom 601)
- binding signal [2]: 1.71 log2 enrichment (bound/unbound, relative to Widom 601)

B3: 84 (nucleosome)
DNA 1: ATCCTGGAGAATCCCGGTGCCGAGGCCGCTCAATTGGTCGTAGACAGCTCTAGCACCGCTTAAACGCACGTACGCGCTGTCCCCCGTCAAGGCCACGCCAAGGGGATTACTCCCTAGTCTCCAGGCACGTGTCAGATATATACATCCTGTGAT
DNA 2: ATCACAGGATGTATATATCTGACACGTGCCTGGAGACTAGGGAGTAATCCCCTTGGCGTGGCCTTGACGGGGGACAGCGCGTACGTGCGTTTAAGCGGTGCTAGAGCTGTCTACGACCAATTGAGCGGCCTCGGCACCGGGATTCTCCAGGAT
modifications: reconstituted with mouse histones H2A, H2B, H3.3 and H4
- binding signal [1]: 0.634 log2 enrichment (bound/unbound, relative to Widom 601)
- binding signal [2]: 0.756 log2 enrichment (bound/unbound, relative to Widom 601)

B4: 85 (nucleosome)
DNA 1: B3 DNA 1 with T87C, C88T, A89C, G91A, C93G, A95C, C96A
DNA 2: B3 DNA 2 with G58T, T59G, G61C, C63T, T65G, G66A, A67G
modifications: reconstituted with mouse histones H2A, H2B, H3.3 and H4
- binding signal [1]: 0.756 log2 enrichment (bound/unbound, relative to Widom 601)
- binding signal [2]: 0.748 log2 enrichment (bound/unbound, relative to Widom 601)

B5: 10 (nucleosome)
DNA 1: ATCCTGGAGAATTCAAGGCCAGAGGCCGCTCAATTGGTCGTAGACAGCTCTAGCACCGCTTAAACGCACGTACGCGCTGTCCCCCGCGTTTTAACCGCCAAGGGGATTACTCCCTAGTCTCCAGGCACGTGTCAGATATATACATCCTGTGAT
DNA 2: ATCACAGGATGTATATATCTGACACGTGCCTGGAGACTAGGGAGTAATCCCCTTGGCGGTTAAAACGCGGGGGACAGCGCGTACGTGCGTTTAAGCGGTGCTAGAGCTGTCTACGACCAATTGAGCGGCCTCTGGCCTTGAATTCTCCAGGAT
modifications: reconstituted with mouse histones H2A, H2B, H3.3 and H4
- binding signal [1]: 5.16 log2 enrichment (bound/unbound, relative to Widom 601)
- binding signal [2]: 4.92 log2 enrichment (bound/unbound, relative to Widom 601)

B6: 74 (nucleosome)
DNA 1: ATCCTGGAGAATCCCGGTGCCGAGGCCGCTCAATTGGTCGTAGACAGCTCTAGCACCGCTTAAACGCACGTACGCGTCAAGGCCAGCGTTTTAACCGCCAAGGGGATTACTCCCTAGTCTCCAGGCACGTGTCAGATATATACATCCTGTGAT
DNA 2: ATCACAGGATGTATATATCTGACACGTGCCTGGAGACTAGGGAGTAATCCCCTTGGCGGTTAAAACGCTGGCCTTGACGCGTACGTGCGTTTAAGCGGTGCTAGAGCTGTCTACGACCAATTGAGCGGCCTCGGCACCGGGATTCTCCAGGAT
modifications: reconstituted with mouse histones H2A, H2B, H3.3 and H4
- binding signal [1]: 1.21 log2 enrichment (bound/unbound, relative to Widom 601)
- binding signal [2]: 1.39 log2 enrichment (bound/unbound, relative to Widom 601)

B7: 75 (nucleosome)
DNA 1: B1 DNA 1 with T79C, C80A, A82G, G84C, C86A, A87C
DNA 2: B1 DNA 2 with T67G, G68T, C70G, T72C, G74T, A75G
modifications: reconstituted with mouse histones H2A, H2B, H3.3 and H4
- binding signal [1]: 1.29 log2 enrichment (bound/unbound, relative to Widom 601)
- binding signal [2]: 1.36 log2 enrichment (bound/unbound, relative to Widom 601)

B8: 78 (nucleosome)
DNA 1: ATCCTGGAGAATCCCGGTGCCGAGGCCGCTCAATTGGTCGTAGACAGCTCTAGCACCGCTTAAACGCACGTACGCGCTGTTCAAGGCCATTTAACCGCCAAGGGGATTACTCCCTAGTCTCCAGGCACGTGTCAGATATATACATCCTGTGAT
DNA 2: ATCACAGGATGTATATATCTGACACGTGCCTGGAGACTAGGGAGTAATCCCCTTGGCGGTTAAATGGCCTTGAACAGCGCGTACGTGCGTTTAAGCGGTGCTAGAGCTGTCTACGACCAATTGAGCGGCCTCGGCACCGGGATTCTCCAGGAT
modifications: reconstituted with mouse histones H2A, H2B, H3.3 and H4
- binding signal [1]: 1.77 log2 enrichment (bound/unbound, relative to Widom 601)
- binding signal [2]: 2.13 log2 enrichment (bound/unbound, relative to Widom 601)

B9: 79 (nucleosome)
DNA 1: B8 DNA 1 with T81C, C82T, A83C, G85A, C87G, A89C, T90A
DNA 2: B8 DNA 2 with A64T, T65G, G67C, C69T, T71G, G72A, A73G
modifications: reconstituted with mouse histones H2A, H2B, H3.3 and H4
- binding signal [1]: 1.33 log2 enrichment (bound/unbound, relative to Widom 601)
- binding signal [2]: 1.29 log2 enrichment (bound/unbound, relative to Widom 601)

B10: 83 (nucleosome)
DNA 1: B3 DNA 1 with G86T, T87C, C88A, A90G, G92C, C94A, A95C
DNA 2: B3 DNA 2 with T59G, G60T, C62G, T64C, G66T, A67G, C68A
modifications: reconstituted with mouse histones H2A, H2B, H3.3 and H4
- binding signal [1]: 0.795 log2 enrichment (bound/unbound, relative to Widom 601)
- binding signal [2]: 0.693 log2 enrichment (bound/unbound, relative to Widom 601)

B11: 80 (nucleosome)
DNA 1: B8 DNA 1 with T81C, A83T, A84C, G85A, G86A, C87G, C88G, A89C, T90C, T91A
DNA 2: B8 DNA 2 with A63T, A64G, T65G, G66C, G67C, C68T, C69T, T70G, T71A, A73G
modifications: reconstituted with mouse histones H2A, H2B, H3.3 and H4
- binding signal [1]: 0.765 log2 enrichment (bound/unbound, relative to Widom 601)
- binding signal [2]: 0.924 log2 enrichment (bound/unbound, relative to Widom 601)

B12: 81 (nucleosome)
DNA 1: ATCCTGGAGAATCCCGGTGCCGAGGCCGCTCAATTGGTCGTAGACAGCTCTAGCACCGCTTAAACGCACGTACGCGCTGTCCCTCAAGGCCAAACCGCCAAGGGGATTACTCCCTAGTCTCCAGGCACGTGTCAGATATATACATCCTGTGAT
DNA 2: ATCACAGGATGTATATATCTGACACGTGCCTGGAGACTAGGGAGTAATCCCCTTGGCGGTTTGGCCTTGAGGGACAGCGCGTACGTGCGTTTAAGCGGTGCTAGAGCTGTCTACGACCAATTGAGCGGCCTCGGCACCGGGATTCTCCAGGAT
modifications: reconstituted with mouse histones H2A, H2B, H3.3 and H4
- binding signal [1]: 0.772 log2 enrichment (bound/unbound, relative to Widom 601)
- binding signal [2]: 0.954 log2 enrichment (bound/unbound, relative to Widom 601)

B13: 87 (nucleosome)
DNA 1: B12 DNA 1 with T84C, A86G, A87C, G89T, C90T, A94G, C95G, G97C, C98A
DNA 2: B12 DNA 2 with G56T, C57G, G59C, T60C, G64A, C65A, T67G, T68C, A70G
modifications: reconstituted with mouse histones H2A, H2B, H3.3 and H4
- binding signal [1]: 0.601 log2 enrichment (bound/unbound, relative to Widom 601)
- binding signal [2]: 0.435 log2 enrichment (bound/unbound, relative to Widom 601)

B14: 82 (nucleosome)
DNA 1: B12 DNA 1 with T84C, C85T, A86C, G88A, C90G, A92C
DNA 2: B12 DNA 2 with T62G, G64C, C66T, T68G, G69A, A70G
modifications: reconstituted with mouse histones H2A, H2B, H3.3 and H4
- binding signal [1]: 0.634 log2 enrichment (bound/unbound, relative to Widom 601)
- binding signal [2]: 0.729 log2 enrichment (bound/unbound, relative to Widom 601)

B15: 86 (nucleosome)
DNA 1: B12 DNA 1 with T84C, A86G, A87C, G89T, C91A, A93G, A94G, G97A
DNA 2: B12 DNA 2 with C57T, T60C, T61C, G63T, C65A, T67G, T68C, A70G
modifications: reconstituted with mouse histones H2A, H2B, H3.3 and H4
- binding signal [1]: 0.668 log2 enrichment (bound/unbound, relative to Widom 601)
- binding signal [2]: 0.515 log2 enrichment (bound/unbound, relative to Widom 601)
